Source: PubChem BioAssay
BAZ2B block: BAZ2B (human) inhibition. AlphaScreen BAZ2B-H3K14Ac peptide displacement. hit rate 4.4% among 360,000. Potency, µM (doses to about 114 µM), for the others: top-dose activity change, negative = inhibition, most hits filed as inhibitors. Q9UIF8; further: on the % scale 0 is the no-effect control and ±100 the full control effect; nearly all actives have a fitted effect of over 60% in size
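Protein-peptide AlphaScreen: BAZ2B 50 nM, b-H3K14Ac 50 nM, 1x PBS pH 7.4 + 0.01% Tween-20. Preincubation 30 min RT; cpd 30 min RT (top 110 uM); beads 20 min RT, light-protected.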
L3MBTL1 block: inhibitors of human L3MBTL1; AlphaScreen L3MBTL1–H3K9me1 peptide binding; Potency, µM (titrated, usually from 57.1 µM), for inactives: top-dose activity, negative = inhibition, actives largely listed as inhibitors; hit rate 0.66% among 230,000; further: on the % scale 0 is the no-effect control and ±100 the full control effect; nearly all actives have a fitted effect of over 60% in size
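L3MBTL1 50 nM + b-AHA-H3(1-15)K9me1 75 nM, 30 min RT; compound added, 30 min RT; streptavidin donor/Ni-chelate acceptor beads 10 ug/mL each final, 30 min RT dark; AlphaScreen read.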
HP1b chromo inh: inhibitors of HP1-beta chromodomain binding to methylated histone tails | P83916 | AlphaScreen HP1-beta / biotin-H3K9me3 peptide binding | Potency, µM (titrated, usually from 114 µM), for inactives: at the highest dose activity change, negative = inhibition, most hits filed as inhibitors | hit rate 0.56% among 390,000 | AID 540317; further: nearly all actives have a fitted effect of over 70% in size
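AlphaScreen: HP1-beta (50 nM) preformed 30 min with biotin-H3(1-18)K9me3 peptide (50 nM) in PBS pH 7.4, 0.01% Tween-20. Compound added for 30 min at RT, then streptavidin donor/nickel chelate acceptor beads (10 ug/mL) for 30 min.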
Sfp PPTase inh: blocks B. subtilis Sfp PPTase activity | Biochemical Sfp PPTase activity, qHTS | hit rate 3.5% among 310,000 | Potency, µM, without a hit: largest response in the series, negative = inhibition, hits mostly inhibitors | Q9F4F7;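 further: the enzyme is Sfp with the accession as filed and its product quenches rhodamine fluorescence; 0% = enzyme reaction without inhibitor and -100% = no enzyme wells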
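Compounds were incubated with enzyme (final 15 nM) for 15 min at room temperature before substrate addition started the reaction. Fluorescence at 525 nm excitation, 598 nm emission was recorded immediately and after 30 minutes.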
JMJD2A Tudor: inhibitors of human JMJD2A Tudor domain; Potency, µM (series often up to 114 µM), for the others: top-dose activity change, negative = inhibition, usual class: inhibitors; AlphaScreen JMJD2A-Tudor / H3K4me3 peptide binding; hit rate 4.4% among 390,000; further: on the % scale 0 is the no-effect control and ±100 the full control effect; nearly all actives have a fitted effect of over 50% in size
Target sequence (O75164 whole entry, looked up, the tested form may be a part): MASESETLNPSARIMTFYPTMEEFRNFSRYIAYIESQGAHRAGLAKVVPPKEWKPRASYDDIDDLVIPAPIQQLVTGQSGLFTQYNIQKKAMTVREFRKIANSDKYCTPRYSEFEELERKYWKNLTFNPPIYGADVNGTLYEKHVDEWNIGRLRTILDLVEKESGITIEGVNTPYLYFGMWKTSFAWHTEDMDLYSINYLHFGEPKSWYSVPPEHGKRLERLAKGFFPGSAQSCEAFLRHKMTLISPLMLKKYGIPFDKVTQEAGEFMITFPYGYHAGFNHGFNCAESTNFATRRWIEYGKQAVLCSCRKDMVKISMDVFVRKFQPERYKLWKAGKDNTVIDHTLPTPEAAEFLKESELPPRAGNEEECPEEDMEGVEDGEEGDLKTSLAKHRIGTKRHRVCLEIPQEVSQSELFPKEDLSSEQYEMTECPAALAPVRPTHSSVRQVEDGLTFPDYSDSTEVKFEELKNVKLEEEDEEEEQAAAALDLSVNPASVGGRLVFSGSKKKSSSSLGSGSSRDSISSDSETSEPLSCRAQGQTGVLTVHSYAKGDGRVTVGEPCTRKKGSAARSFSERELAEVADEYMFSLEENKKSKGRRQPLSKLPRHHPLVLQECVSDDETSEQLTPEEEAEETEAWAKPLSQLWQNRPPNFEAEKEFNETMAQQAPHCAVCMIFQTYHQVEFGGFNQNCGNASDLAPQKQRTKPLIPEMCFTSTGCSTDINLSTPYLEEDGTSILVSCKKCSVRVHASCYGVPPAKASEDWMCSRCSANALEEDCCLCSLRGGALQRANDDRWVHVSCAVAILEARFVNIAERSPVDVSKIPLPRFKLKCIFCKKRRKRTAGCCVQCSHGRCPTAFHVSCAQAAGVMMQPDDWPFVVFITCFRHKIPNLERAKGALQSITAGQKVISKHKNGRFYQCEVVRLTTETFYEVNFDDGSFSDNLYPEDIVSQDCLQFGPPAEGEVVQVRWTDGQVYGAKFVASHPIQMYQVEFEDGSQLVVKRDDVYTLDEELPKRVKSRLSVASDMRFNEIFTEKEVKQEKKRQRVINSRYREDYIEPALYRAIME
G9a block: inhibitors of human histone lysine methyltransferase G9a; Q96KQ7; G9a H3K9 monomethylation, AlphaScreen, 2 h; Potency, µM (highest dose often 102 µM), for inactives: at the highest dose activity, negative = inhibition, usual class: inhibitors; hit rate 8.8% among 350,000; further: on the % scale 0 is the no-effect control and ±100 the full control effect; nearly all actives have a fitted effect of over 75% in size
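Signal arises when biotinylated H3K9 peptide, once monomethylated, bridges streptavidin donor and antibody-captured acceptor beads. Enzyme at 20 nM was preincubated 15 min with test compounds; peptide 500 nM and SAM 20 uM then reacted for 2 h.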
* hit, by the source's call; ? = inconclusive; / = no result given; [ ] = another dose, or the depositor's remark. Sampled rows, rich in hits. Any-hit rate of the full collection: about 12%. The call rests on the fitted dose curve; in most records, active means well fitted curve in the direction sought with a large enough effect; inconclusive means small, poorly fitted or top-dose-only effect, or another doubt; inactive means no such curve, though single readings can be large; an effect the other way counts as inactive or inconclusive. Potency means the concentration at half of the fitted maximal effect.

SMILES | BAZ2B block | L3MBTL1 block | HP1b chromo inh | Sfp PPTase inh | JMJD2A Tudor | G9a block
O=C(NC(=S)Nc1cc(-c2nc3ccccc3[nH]2)ccc1Cl)c1ccc2c(c1)OCO2 | 1% | 1% | -19% | ? | -14% | 45µM*
CCOC(=O)C(=NC1CCS(=O)(=O)C1)NNc1ccc(Br)cc1 (stereo unspecified) | ? | -12% | 14% | -25% | ? | 10µM*
COc1ccc(-c2ccc(-c3nc4ccc(C)cn4c3NC3CCCCC3)cc2OC)cc1 | 45µM* | -18% | -16% | / | 40µM* | 0%[2.33 µM]
COc1ccc(-c2nnc(SCC(=O)NCc3ccc(C)cc3)nc2-c2ccc(OC)c(OC)c2)cc1OC | -25% | / | 11% | / | -29% | -34%[59 µM]
COC(=O)/C=C/C(=O)Nc1cccnc1 | 12% | 8% | 15% | 19% | -5% | 50µM*
CN(CC(=O)Nc1ccc(Cl)c(C(F)(F)F)c1)C(=O)c1ccc(N2CCOCC2)c([N+](=O)[O-])c1 | -36% | 0% | ? | / | ? | 32µM*
Cn1c2ccccc2c2c(C(=O)N3CCN(c4ccc(F)cc4)CC3)cn(C3CCCCC3)c(=O)c21 | -1% | / | 26% | / | ? | ?
O=c1c2c([nH]c3ccc(Br)cc13)CCCC2 | -5% | 9% | 21% | 9% | -12% | ?
COc1ccc(CNC(=O)[C@H](Cc2ccccc2)NC(=O)C2CCNCC2)cc1 | -4% | / | 36% | -6% | -6% | 50µM*
O=C(N/N=C/c1cc([N+](=O)[O-])ccc1O)c1ccc(COc2ccc3c(c2)CCC3)o1 | 45µM* | / | ? | 12% | ? | /
C=CC[n+]1c(-c2ccc(Cl)cc2Cl)csc1Nc1c(C)n(C)n(-c2ccccc2)c1=O | 40µM* | -4% | ? | -27% | ? | ?
COc1ccc(CCNC(=O)Cn2nc(C)n3c(cc4cc(F)ccc43)c2=O)cc1OC | 10% | / | 61% | / | -4% | 35%[59 µM]
COc1ccccc1N1CCN(CCCCN2C(=O)C3CCCCN3C2=O)CC1 (stereo unspecified) | 5% | -1%[2.29 µM] | -4% | -8% | ? | 22%[0.501 µM]
CCCNC(=O)COc1coc(CN2CCN(c3ccccc3OC)CC2)cc1=O | -1% | / | 29% | 11% | -11% | -1%
COc1ccc2nc(N3C(=O)CNC3=S)sc2c1 | -7% | / | 40% | -29% | 5% | 7%
COc1ccc(N2C(=O)CC(Sc3nc4ccccc4s3)C2=O)cc1OC (stereo unspecified) | -18% | -9% | 30% | -23% | -14% | 32µM*
O=[N+]([O-])c1ccccc1S(=O)(=O)Nc1ccc(S(=O)(=O)Nc2nccs2)cc1 | -21% | / | -14% | 4% | -24% | 45µM*
Cc1ccccc1CNCCSc1nnnn1C | -16% | / | 26% | / | -8% | 6%[59 µM]
Cc1ccc(C2C(C(=O)c3cccs3)=C(O)C(=O)N2c2nnc(C)s2)cc1 (stereo unspecified) | ? | 15% | 39% | ? | -13% | -47%
CC(C)=CCC[C@](C)(O)C1CC[C@]2(C)[C@@H]1CC[C@@H]1[C@@]3(C)CCC(=O)C(C)(C)[C@@H]3CC[C@]12C (stereo partly specified) | / | / | / | 1% | / | /
CN(C)CCOc1ccc(-c2c(-c3ccccc3)sc3ccccc23)cc1 | / | -7% | ? | / | 40µM* | /
COc1ccc(N2CCN(c3ncccn3)CC2)cc1 | -39% | / | -21% | 17% | -30% | ?
CC(=O)NCc1ccc(S(=O)(=O)N/N=C/c2ccc(Br)cc2)cc1 | -2% | 4% | 35% | 8% | -6% | ?
O=C(O)c1ccc(O)cc1 | / | / | / | 2% | / | /
COC(=O)c1ccc(CSc2nnc(NCc3ccccc3)s2)o1 | 2% | -1% | 45% | 4% | 0% | 50µM*
SMILES | BAZ2B block | L3MBTL1 block | HP1b chromo inh | Sfp PPTase inh | JMJD2A Tudor | G9a block
N/C(=N\OS(=O)(=O)c1ccc(Cl)cc1)c1ccncc1 | 7% | / | -17% | 10% | -15% | 2.5µM*
Cc1ccc(C(=O)C2=C(O)C(=O)N(Cc3cccnc3)C2c2ccc(N(C)C)cc2)o1 (stereo unspecified) | -33% | / | 7% | 1% | -30% | 35µM*
CCCCN(C(=O)c1cc(Cl)nc2ccccc12)c1c(N)n(CCCC)c(=O)[nH]c1=O | 1% | 1% | 23% | / | -31% | 56µM*
Nc1nc(SCC(=O)NCCCN2CCOCC2)nc2sc3c(c12)CCC3 | 6% | 45% | 27% | 28µM* | -13% | ?
O=C(/C=C/c1cccnc1)c1ccc([N+](=O)[O-])cc1 | -18% | / | -17% | ? | ? | 13µM*
CC(=O)N1CCc2cc(C(=O)CN3CCN(c4ccccc4F)CC3)ccc21 | -34% | / | 36% | 50µM* | -20% | 14µM*
O=C(CN(Cc1ccccc1)C(=O)CCC(=O)Nc1nccs1)NCc1ccccc1 | 0% | / | 8% | 22% | -7% | ?
CSc1ccc(-c2nnc(NC(=O)c3ccc4c(c3)OCCO4)o2)cc1 | -7% | / | 14%[57 µM] | / | -19% | 52%[59 µM]
COC(=O)C1=C(C)OC(N)=C(C#N)C1c1ccc(OC)c(CSc2ccccn2)c1 (stereo unspecified) | -35% | 2% | 21% | 3% | -20%[57.1 µM] | 16µM*
CCC(C)Nc1nc(-c2c[nH]c3ccccc23)cs1 (stereo unspecified) | 25µM* | / | ? | ? | 35µM* | 11µM*
O=[N+]([O-])c1cnc(N2CCCCC2)c([N+](=O)[O-])c1 | ? | -3% | ? | 7% | -19%[57.1 µM] | 10µM*
COc1ccccc1NS(=O)(=O)c1cccc(NS(=O)(=O)c2cc(C(=O)O)ccc2OC)c1 | / | 4% | 33% | / | -4% | /
COc1nccnc1NS(=O)(=O)c1ccc(N=Cc2c(C)[nH]n(-c3ccccc3)c2=O)cc1 | ? | -11% | 8% | 10% | -21% | 56µM*
Cc1ccc(S(=O)(=O)N2CCN(CC(=O)NCC3(N4CCOCC4)CCCCC3)CC2)cc1 | -2% | 1% | 11% | / | -19% | 45µM*
CCN(Cc1nc2cc(Cl)ccc2c(=O)[nH]1)C(=O)CN1C(=O)NC2(CCCCC2C)C1=O (stereo unspecified) | -4% | 0% | -1% | / | -18% | 50µM*
CSc1ccc(/C=C/C(=O)OCC(=O)c2ccc[nH]2)cc1 | 10% | -13% | 23% | / | 4% | 21%[12.7 µM]
Cc1ccc(S(=O)(=O)N/N=C\c2ccc(Cl)c([N+](=O)[O-])c2)cc1 | ? | 0% | -4% | 20% | ? | 7.9µM*
Cc1cc2c(c(=O)n1C1CC1)C(c1cccc(Cl)c1)C(C#N)=C(N)O2 (stereo unspecified) | -4% | 2% | 50% | 2% | -12% | -35%
COc1ccc(C2Nc3ccccc3C(=O)N2C2CCCC2)cc1COc1ccc(NC(C)=O)cc1 (stereo unspecified) | / | / | / | / | 50µM* | /
CC1=C/C(=N\OS(=O)(=O)c2ccccc2)C(C)=CC1=O | 35µM* | / | -57% | -11% | ? | 20µM*
Clc1nccnc1N/N=C/c1ccc(Br)cc1 | ? | -4% | 2% | -11% | -20% | -31%
